# TRPV1 ag = agonists of human vanilloid receptor 1 (TRPV1). Q8NER1. TRPV1-expressing cells, Fluo-8 calcium influx, agonist mode. activation, % at 8.33 µM. 320,000 compounds, 0.19% hits; in the data active = activation above about 80%; inconclusive = between about 30% and that limit
# Target sequence (Q8NER1 whole entry, looked up): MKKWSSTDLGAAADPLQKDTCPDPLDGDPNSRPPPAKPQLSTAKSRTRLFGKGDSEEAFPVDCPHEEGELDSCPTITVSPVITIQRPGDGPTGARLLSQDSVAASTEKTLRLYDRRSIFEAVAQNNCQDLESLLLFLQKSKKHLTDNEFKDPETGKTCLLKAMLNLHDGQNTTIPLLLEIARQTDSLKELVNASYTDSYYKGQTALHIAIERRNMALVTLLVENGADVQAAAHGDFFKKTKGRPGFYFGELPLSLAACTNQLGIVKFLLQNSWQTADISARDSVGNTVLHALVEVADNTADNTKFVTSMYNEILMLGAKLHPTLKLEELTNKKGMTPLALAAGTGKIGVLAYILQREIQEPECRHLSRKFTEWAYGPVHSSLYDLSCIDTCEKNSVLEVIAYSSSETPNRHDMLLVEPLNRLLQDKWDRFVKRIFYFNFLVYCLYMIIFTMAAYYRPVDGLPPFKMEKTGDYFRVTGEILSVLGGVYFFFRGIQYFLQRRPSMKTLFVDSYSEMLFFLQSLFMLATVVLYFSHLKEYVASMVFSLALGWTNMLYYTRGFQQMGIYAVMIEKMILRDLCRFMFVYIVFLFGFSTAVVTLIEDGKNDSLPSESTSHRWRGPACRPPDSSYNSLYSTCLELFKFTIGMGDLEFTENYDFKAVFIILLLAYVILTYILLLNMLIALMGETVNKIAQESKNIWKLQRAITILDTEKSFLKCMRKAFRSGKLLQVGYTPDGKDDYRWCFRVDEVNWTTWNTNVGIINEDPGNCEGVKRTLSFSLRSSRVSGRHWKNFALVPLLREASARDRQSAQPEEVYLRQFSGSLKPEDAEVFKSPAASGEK
#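 TRPV1-expressing cells were cultured overnight at 35.5C and loaded with Fluo-8 calcium dye for 40 to 90 min at room temperature. After a 10 s baseline, compound was added and calcium influx was read kinetically for 3 min (ex 480/em 520 nm).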
# TRPV1 PAM = enhances activation of the human vanilloid receptor TRPV1. AID 540277. 320,000 compounds, 0.02% hits. Q8NER1. TRPV1-expressing cells, Fluo-8 calcium influx, capsaicin EC20 potentiation. potentiation, % at 8.33 µM; in the data active = potentiation above about 80%; inconclusive = between about 30% and that limit
#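 TRPV1-expressing cells were cultured overnight at 35.5C and loaded with Fluo-8 calcium dye for 40 to 90 min at room temperature. After a 10 s baseline, compound was added and calcium influx was read kinetically for 3 min (ex 480/em 520 nm).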
# hERG WT inh = inhibitors of human wildtype KCNH2 potassium channel; Q12809; U2OS, BacMam KCNH2, thallium flux FluxOr; hits give low values; activity change, % at 1.84 µM; 340,000 compounds, 0.37% hits; AID 720551;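 active = maximum activity change below -70%; inconclusive = maximum activity change between -70% and -50%; inactive = maximum activity change above -50%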
#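 U2OS cells were transduced with wild-type KCNH2 virus (2.03 x 10^8 / mL) for 4 h at room temperature, then cultured overnight at 37 C. Thallium flux was read with FluxOr dye. Rate constants were normalized to DMSO controls.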
# KCNH2 3.1 block = blocks the human KCNH2 3.1 channel isoform; U2OS KCNH2 3.1, thallium flux FluxOr; hits give low values; activity change, % (tested at about 1.8 µM); 340,000 compounds, 0.95% hits; AID 720553;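 active = maximum activity change below -70%; inconclusive = maximum activity change from -70% to -50%; inactive = maximum activity change above -50%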;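 note: thallium influx rate constant from kinetic fluorescence after stimulation buffer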
#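 U2OS cells transduced with KCNH2 3.1 mutant virus (1.77 x 10^8 /mL, 4 h), plated overnight at 37 C, loaded 45 min with FluxOr dye plus Red40 quencher. Thallium flux rate constant from kinetic reads after stimulation buffer, normalised to controls.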
# Numbers stand for hits; – = inactive; ? = inconclusive; · = no result shown. In the library only some 1.2% were active in any assay of this set; here they are far more common.
SMILES,TRPV1 ag,TRPV1 PAM,hERG WT inh,KCNH2 3.1 block
CCOc1ccc(NC(=O)CN(C)C(=O)c2sccc2-c2ccccc2)cc1OCC,–,?,–,–
Cc1cc2nc3ccc(=[N+](C)C)cc-3sc2cc1N,–,–,–,-94
CC(=O)c1cccc(NS(=O)(=O)N(C)C)c1,–,–,–,–
COc1ccc(-n2c(SCC(=O)Nc3ccccc3)nnc2-c2ccoc2C)cc1,·,·,–,-105
O=C(C[n+]1ccc2ccccc2c1)Nc1cc(C(F)(F)F)ccc1Cl,–,–,–,-82
COc1ccc(CNC(=O)C[C@H]2C[C@H](C(=O)N(C(C)C)C(C)C)[C@@]3(C)c4[nH]c5cc(-c6ccco6)ccc5c4CCN3C2=O)cc1OC,·,·,–,–
Cc1ccc(C(=O)Nc2ccc3c(c2)C(=O)NC3=O)cc1,?,–,–,–
Clc1ccc2nnc(Cl)n2n1,–,–,-219.6,-183.3
CCN1CCN(C(c2cccs2)C(C)NS(=O)(=O)c2ccc(C)cc2)CC1 (stereo not drawn),–,–,·,-76
COc1ccc2[nH]c(C(=O)N3CCC(n4nccc4NC(=O)C4CC4)CC3)c(C)c2c1,–,–,–,–
COc1ccccc1C1c2[nH]c3ccccc3c2C[C@H]2C(=O)N(C3CCN(Cc4ccccc4)CC3)CC(=O)N12 (stereo partly drawn),–,–,-106,–
O=C(COC(=O)c1cc(Br)ccc1Cl)NC(=O)NCc1ccccc1,–,–,–,–
O=C(NC1CCCC1)C1CCCN1C(=O)Nc1ccccc1 (stereo not drawn),–,–,–,-86.7
O=C(Cc1ccc(NC(=O)C2CCCN(C(=O)C3CC3)C2)cc1)Nc1ccc(C(=O)N2CCOCC2)cc1 (stereo not drawn),·,·,–,–
CCOC(=O)N1CCN(C(=O)c2ccc(N3CC4CC(C3)c3cccc(=O)n3C4)c(NC(=O)c3ccc(F)cc3)c2)CC1 (stereo not drawn),–,–,-163,–
CCOC(=O)N1CCN(Cc2nc(N)nc(Nc3ccc(OCC)cc3)n2)CC1,–,–,–,-86
CC(C)C(NC(=O)c1ccc(F)cc1)C(=O)NC1(C)CCS(=O)(=O)C1 (stereo not drawn),–,–,–,–
O=C(Cc1ccccc1)NCCCc1ccccc1,–,–,–,–
CCOc1ccc(OCC(=O)Nc2cc(Cl)ccc2-n2cncn2)cc1,·,·,–,–
O=C(CCCCC(=O)NN=Cc1ccc(Cl)cc1)NN=Cc1ccc(Cl)cc1,·,·,–,–
Cc1ccc(NC(=O)CSc2nnc(C)n2CC2CCCO2)cc1 (stereo not drawn),–,–,·,–
CCC1c2ccccc2C(=O)C1C(N)=O (stereo not drawn),·,·,–,·
O=C(COC(=O)c1ccccc1C(=O)c1ccc(Cl)cc1)NCCc1ccccc1,–,–,–,-72
Cc1cc(C)cc(NC(=O)c2cc(S(=O)(=O)N3CCCC3)cn2C)c1,–,–,–,-107
COCCNc1nc(SCC(=O)N2CCN(c3ccccc3OC)CC2)nc2ccccc12,–,–,–,-120
SMILES,TRPV1 ag,TRPV1 PAM,hERG WT inh,KCNH2 3.1 block
CCOC(=O)C1(Cc2ccc(Cl)cc2)CCN(CCCn2cccn2)CC1,–,–,–,-119
C(#CC12CC3CC(CC(C3)C1)C2)CN1CCOCC1,?,–,-103,–
CCOC(=O)c1ccc(Nc2ncnc3c2cnn3C)cc1,83,–,–,–
COc1cccc(-c2nn(C)c3sc(C(=O)NCc4ccc5c(c4)OCO5)cc23)c1,·,·,–,-91.6
O=C(Nc1ccc(CN2CCOCC2)cc1)c1ccc(-c2cc(Cl)ccc2Cl)o1,–,–,–,-76
Nc1c(C(=O)CSc2nc(-c3ccccc3)cs2)c(=O)[nH]c(=O)n1C1CC1,–,–,–,–
CCN(CC)S(=O)(=O)c1ccc(OCC(=O)NC(=O)Cc2ccccc2)c([N+](=O)[O-])c1,–,–,–,–
Cc1ccc(C2CC(=O)C(C=NCCN3CCN(CC(=O)Nc4cc(C)cc(C)c4)CC3)=C(O)C2)cc1 (stereo not drawn),–,–,–,–
COc1ccc(-c2coc3cc(O[C@@H]4O[C@H](CO)[C@@H](O)[C@H](O)[C@H]4O)ccc3c2=O)cc1,·,·,–,-151
COC(=O)C(NC(=O)c1ccc(F)cc1)(Nc1ncc(S(=O)(=O)c2ccc([N+](=O)[O-])cc2)s1)C(F)(F)F (stereo not drawn),–,–,-74.8,-80.0
CCN1CCN(C(=O)C(C)Sc2nc3nc(C)cc(C)n3n2)CC1 (stereo not drawn),·,·,–,–
CN(C)c1ccc2nc3ccc(=[N+](C)C)cc-3sc2c1,–,–,–,–
O=C1c2cccc3cccc(c23)C(=O)N1CCO,·,·,–,–
c1ccc(-c2cnn3c(-c4ccccc4)c(-c4ccccc4)nc3n2)cc1,?,–,-135.1,-89.0
O=C(NCCC1=CCCCC1)C1CCN(S(=O)(=O)N2CCOCC2)CC1,–,–,–,-71.0
CCCN1CCC(=O)N([C@H](COc2ccccc2)c2ccccc2)CC1,–,–,–,-95
CS(=O)(=O)c1ccc(-c2sc3ccccc3c2C(=O)NCCCN2CCOCC2)cc1,·,·,–,–
CC(=O)c1cccc(NC(=O)C(C)OC(=O)CCc2nc3ccccc3c(=O)[nH]2)c1 (stereo not drawn),·,·,–,–
Cc1c(C(=O)Nc2ccccc2)cnn1-c1ccccc1,·,·,–,–
c1ccc(CN2CCN(c3ncnc4c3[nH]c3ccccc34)CC2)cc1,80.2,–,–,–
COc1cccc(CN(C)C(=O)c2ccccc2Sc2ccccc2C#N)c1,–,–,–,-93.1
CN(CC(=O)NCc1ccccc1)Cc1cccc(F)c1,–,–,–,–
CCOc1ccc(CN(C)CC(=O)NCc2ccccc2Cl)cc1,?,–,-85,–
CC(=O)Oc1cc(C(=O)OCC(=O)NC23CC4CC(CC(C4)C2)C3)cc(OC(C)=O)c1OC(C)=O,·,·,–,–
CC(=O)NN=C1CCC(c2ccccc2)CC1 (stereo not drawn),–,–,-88.2,–
SMILES,TRPV1 ag,TRPV1 PAM,hERG WT inh,KCNH2 3.1 block
F[B-](F)(F)COc1ccccc1,·,·,–,–
Cn1c(-c2ccc3c(c2)OCO3)cnc1N,–,–,–,-75
COc1ccc(C(=O)c2c3ccc(C(F)(F)F)cc3[n+]([O-])n2CCCN)cc1,–,–,–,?
CCOC(=O)C1=C(COC(=O)c2ccco2)NC(=O)NC1CC (stereo not drawn),–,–,–,–
CC(=O)c1ccccc1NC(=O)COC(=O)c1cc2ccccc2[nH]1,–,–,–,–
CCc1nnc(NC(=O)Cc2c[nH]c3ccccc23)s1,–,–,–,-144.4
C[C@@H]1CN([C@@H](C)CO)C(=O)CCCn2nncc2CO[C@H]1CN(C)S(=O)(=O)c1cccs1,·,·,–,–
COCCNS(=O)(=O)c1ccc2c3c(cccc13)C(=O)N2C,–,–,–,–
Cc1ccc(C(=O)NNC(=O)c2n[nH]c(=O)c3ccccc23)cc1C,–,–,–,-79
Cc1nc2c(sc(=S)n2Cc2ccco2)c(=O)n1CC(=O)Nc1ccc(F)cc1,–,–,–,-87
